# Not all results are given here.
# aSyn 5UTR act = Activators via SNCA 5'UTR binding, MLPCN; activity score, % (tested at 7.5 µM), hits read low; actives 7.1% (n = 300,000); alpha-synuclein 5'UTR reporter, activators screen; in the data active = activity score below about -60%
# * hit, by the source's call.
SMILES,aSyn 5UTR act
O=C(O)CC/C(=N/NC(=O)c1cccs1)c1ccccc1,-167*
CN1CCSc2ccc(C(=O)Nc3cccc(F)c3)cc21,-134*
O=C(NC1CCCCCC1)c1cccs1,-81*
COc1cc(Cl)ccc1OCc1cc(C(=O)N(C)CC2CCCCO2)no1 (stereo unspecified),-139*
COC(=O)c1cccc(NC(=O)NC23CC4CC(CC(C4)C2)C3)c1,-98*
O=C(Nc1cccc(Br)c1)c1cc2ccccc2o1,-184*
C/C(=N\Nc1ccc([N+](=O)[O-])cc1)c1ccc(N)cc1,-101*
Cc1ccc(NC(=O)c2ccc(=O)[nH]n2)cc1C,-102*
O=C(Nc1nc2ccc(F)cc2s1)c1ccccn1,102
O=C(NC(=S)NCCC1=CCCCC1)c1ccc(Br)o1,-115*
CCc1ccc(/C=N/N2CCN(c3ccccn3)CC2)cc1,-108*
N#CCc1nc(CSc2nc3ccccc3o2)cs1,-134*
NS(=O)(=O)c1ccc2nc(NC(=O)Nc3ccc(F)cc3)sc2c1,-98*
C/C(=N\NC(=O)c1csc(C)c1C)c1ccc(Cl)s1,-125*
COc1ccc(-n2ncc3c(NCc4cccnc4)ncnc32)cc1,-149*
Cc1ccc(NC(=O)CCC(=O)c2cccs2)c(Br)c1,-79*
O=C(NC1=NCCS1)C1COc2ccccc2O1 (stereo unspecified),98
CCN1/C(=C\C(=S)Nc2ccccc2)Sc2ccccc21,-144*
Cn1cccc1C(=O)OCc1cc(Cl)cc2c1OCOC2,-80*
CCOc1ccc(-c2ccc(SCC(=O)NC3CCCCC3)nn2)cc1,-69*
Clc1ccc(OCc2noc(-c3ccsc3)n2)c(Cl)c1,-170*
CCOc1ccc(N/C=C/C(=O)c2ccc(OC)cc2)c([N+](=O)[O-])c1,-118*
O=c1oc2ccc(Cl)cc2nc1/C=C(\O)c1cccs1,-108*
COC(=O)c1ccc2c(c1)C(C)(C)C(/C=C/c1ccc(OC)c(OC)c1OC)=[N+]2C,102
CS(=O)(=O)N1CCN(c2ccc(NC(=O)c3ccc(Br)o3)cc2)CC1,-123*
SMILES,aSyn 5UTR act
Cc1ccc(C(=O)Nc2nnc(-c3ccncc3)o2)cc1,-82*
Cc1ccc(NC(=O)/C(CN(C)C)=N\O)cc1,-89*
Nc1c(-c2ccc3c(c2)OCCO3)oc2ccccc2c1=O,-145*
Cc1cccc(/C(N)=N/OC(=O)c2ccc(Br)o2)c1,-210*
COc1cc(C(=O)Nc2cc3c(cc2N2CCCCC2)n(C)c(=O)n3C)cc(OC)c1OC,-79*
O=[N+]([O-])c1cccnc1NCCc1c[nH]c2ccccc12,-123*
COc1cc(/C=N/NC(=O)c2cccnc2)ccc1OCC(=O)Nc1ccccc1Cl,-73*
CC(C)NC(=O)c1ccccc1NC(=O)/C=C/c1cccc([N+](=O)[O-])c1,63
CCCC(=O)N1CCN(c2nc3ccc(CC)cc3s2)CC1,-116*
CC(C)CNS(=O)(=O)c1ccc(C(=O)Nc2ccc3c(c2)OCCO3)cc1,-98*
O=C(/C=C/c1ccccc1[N+](=O)[O-])c1ccccc1Br,-79*
Cc1ccc(C(=O)Nc2cccc(-c3ccc(N4CCOCC4)nn3)c2)cc1,-70*
CC(C)CCNC(=O)/C=C/c1ccc(Br)cc1,-64*
COc1cc(/C=N/NC(=O)CNc2n[nH]c(=O)[nH]c2=O)ccc1OCc1ccccc1,-75*
Nc1ccc2nc(N3CCOCC3)sc2c1,-69*
Cc1cccc(N2CCN(C(=O)c3ccc(CS(=O)(=O)c4ccccc4C)o3)CC2C)c1 (stereo unspecified),97
COc1cccc(C2=CC(c3cccc(OC)c3OC)n3nnnc3N2)c1 (stereo unspecified),-295*
O=C(Nc1ccc(SC(F)F)cc1)c1ccc2nccnc2c1,-218*
CC1Cc2cc(/C=C3/SC(=S)NC3=O)ccc2O1 (stereo unspecified),-106*
NC(=O)COc1c(-c2ccc(Br)o2)oc2ccccc2c1=O,-62*
CCN(CC)CCn1c2ccccc2c2nc3ccccc3nc21,-213*
O=C(Nc1ccc(Cl)cn1)c1ccc2nccnc2c1,-112*
CCc1cc(C=NC2CCCCC2)c(O)s1,-174*
NNC(=O)c1oc2nc(-c3ccco3)cc(-c3ccco3)c2c1N,-62*
Cc1ccc(/C=N/Nc2ccccn2)s1,-149*
SMILES,aSyn 5UTR act
N/C(=N\OC(=O)c1cc(Cl)ccc1Cl)c1ccncc1,-229*
C=CCNC(=S)Nc1ccc(N(C)C)cc1,-70*
Cc1ccn2cc(-c3cccc(NC(=O)c4ccccc4)c3)nc2c1,-82*
CCc1c(C)c2ccc(OCC(=O)OC(C)C)c(C)c2oc1=O,-107*
CCCNC(=O)c1noc2c1CCc1cc(OC)ccc1-2,-71*
CCc1ccc(Nc2nnc(SCC(=O)Nc3cccc(S(=O)(=O)NC4=NCCCCC4)c3)s2)cc1,-147*
O=C(NCc1cccs1)c1noc2c1CCCCC2,-144*
O=C1c2ccccc2C(=O)C1c1ccnc2ccccc12,89
COCCN(C(=O)c1ccccc1F)c1nc(-c2ccc(OC)cc2)cs1,-73*
COc1ccc(/C=C2\CN(Cc3ccccc3)C/C(=C\c3ccc(OC)c(O)c3)C2=O)cc1O,107
N=c1oc2ccccc2cc1-c1nc2ccccc2c(=O)[nH]1,-165*
CCOC(=O)c1c(NC(=O)CSc2nc3ccccc3o2)sc(C(C)=O)c1C,-63*
O=C(N/N=C/c1cccnc1)c1ccc2c(c1)OCCO2,-82*
Oc1csc(Cc2nc(-c3ccc(Br)cc3)cs2)n1,-291*
O=C(CCCCCN1C(=O)c2cccc3cccc(c23)C1=O)NCc1cccnc1,59
CCOC(=O)c1c(C)n(-c2ccc(C)cc2)c2ccc(OCC(O)CNCC3CCCO3)cc12 (stereo unspecified),75
CC(C(=O)N1CCCCC1)n1sc2ccccc2c1=O (stereo unspecified),-134*
Cc1ccc(/C=C/C(=O)N2CCc3ccccc32)o1,-204*
CCOCC(=O)Nc1cccc(-c2nc3cccnc3s2)c1C,-63*
CCOC(=O)c1sc(NC(=O)c2cncc(Br)c2)nc1C,-105*
C/C(=N/NC(=O)c1ccccc1)c1ccc(NC(=O)C(F)(F)F)cc1,-69*
CCC(=O)Nc1c(C(=O)Nc2ccc3c(c2)OCCO3)oc2ccccc12,-143*
COc1cccc(/C=N/Nc2ncnc3scc(-c4ccccc4)c23)c1O,61
O=C(CSCc1ccc(F)cc1)N1CCN(c2ccccc2)CC1,-66*
CC1CCC(NC(=O)c2cc3c(s2)CCCC3)CC1 (stereo unspecified),-116*
O=C(Nc1ccc2c(c1)OCCO2)N1CCN(Cc2ccccc2)CC1,-66*
CCOC(=O)C(Nc1ccc2ccccc2c1)C(=O)OCC,-138*
Cc1ccc2c(CN3CCC(C)CC3)cc(=O)oc2c1,-150*
Fc1ccc(CSc2ccc(-c3ccco3)nn2)cc1,-153*
COc1ccc(S(=O)(=O)N2CCN(C(=O)c3ccc([N+](=O)[O-])o3)CC2)cc1,-78*
